Of roughly 7,900 targets only a part is listed; those with a hit were picked by preference. About 0.6% of all pairs of compound and target were hits. Unmarked numbers belong to inactive results.
How the values were obtained:
Assay in all cases: log2 fold change, soluble protein after heating vs DMSO (PISA); higher = thermal stabilisation; K562 cells, 10 uM, 30 min; active = over 0.2 and 3.5 SD of the protein, either way, in both replicates (recomputed)
[1] = compound: COC1=CC=C(C=C1)CN2C=CC3=C2C=C(C=C3)C(=O)NO
In short: (§1)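 K562 cells at 2×10^6 cells/mL were given 10 μM compound for 30 min. Aliquots then went through 3 min of heating across 48°C-58°C, were pooled, and were extracted in PBS with 0.5% NP-40 at 4°C, and the supernatant after 21,000xg for 90 min was quantified by TMTpro 16plex LC-MS/MS with channel sums equalised. Thermal stability relative to control samples, from duplicates, is given as log2 fold change.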

[2] = compound: CON(C)C(=O)N1N=C(c2cc(F)ccc2F)S[C@@]1(CCCN)c1ccccc1 [filanesib]
In short: as §1

[3] = compound: CO[C@H]1C[C@@H]2CC[C@@H](C)[C@@](O)(O2)C(=O)C(=O)N2CCCC[C@H]2C(=O)O[C@H]([C@H](C)C[C@@H]2CC[C@H](n3cnnn3)[C@H](OC)C2)CC(=O)[C@H](C)/C=C(\C)[C@@H](O)[C@@H](OC)C(=O)[C@H](C)C[C@H](C)/C=C/C=C/C=C/1C [zotarolimus]
In short: as §1

[4] = compound: COc1cc(C(=O)O)ccc1NC(=O)[C@@H]1N[C@@H](CC(C)(C)C)[C@](C#N)(c2ccc(Cl)cc2F)[C@H]1c1cccc(Cl)c1F [idasanutlin]
In short: as §1

[5] = compound: COc1cc(Nc2ncc3c(n2)-c2ccc(Cl)cc2C(c2c(F)cccc2OC)=NC3)ccc1C(=O)O [alisertib]
In short: as §1

[6] = compound: COc1cc2nc(-c3cc(F)ccc3O)nc(N[C@@H]3CNC[C@H]3C(C)(C)O)c2cc1OC
In short: as §1

[7] = compound: COc1cc2ncnc(Nc3ccc(F)c(Cl)c3)c2cc1OCCCN1CCOCC1 [gefitinib]
In short: as §1

[8] = compound: COc1cccc2cc(-c3nc([C@H]4CC[C@H](C(=O)O)CC4)n4ncnc(N)c34)[nH]c12
In short: as §1

[9] = compound: CS(=O)(=O)CCNCc1ccc(-c2ccc3ncnc(Nc4ccc(OCc5cccc(F)c5)c(Cl)c4)c3c2)o1 [lapatinib]
In short: as §1

[10] = compound: CS(=O)(=O)N1CCN(Cc2cc3nc(-c4cccc5[nH]ncc45)nc(N4CCOCC4)c3s2)CC1 [pictilisib]
In short: as §1

[11] = compound: CS(=O)(=O)c1ccc(-c2cnc(N)c(C(=O)Nc3ccccc3)n2)cc1
In short: as §1

[12] = compound: C[C@@H](Oc1cc(-c2cnn(C3CCNCC3)c2)cnc1N)c1c(Cl)ccc(F)c1Cl [crizotinib]
In short: as §1

[13] = compound: C[C@@H]1COCCN1C2=NC(=NC(=C2)C3(CC3)S(=O)(=O)C)C4=C5C=CNC5=CC=C4
In short: as §1

[14] = compound: C[C@H](C1=CC=C(C=C1)C(=O)NC2=C3C=CNC3=NC=C2)N
In short: as §1

[15] = compound: C[C@H](Nc1ncnc2nc[nH]c12)c1cc2cccc(Cl)c2c(=O)n1-c1ccccc1 [duvelisib]
In short: as §1

[16] = compound: Cc1cc(Nc2cc(CN3CCOCC3)c3nc(C)c(Cc4ccc(Cl)cc4F)n3n2)n[nH]1 [gandotinib]
In short: as §1

[17] = compound: Cc1cc(Nc2cc(N3CCN(C)CC3)nc(Sc3ccc(NC(=O)C4CC4)cc3)n2)n[nH]1 [tozasertib]
In short: as §1

[18] = compound: Cc1cc(SCc2sc(-c3ccc(C(F)(F)F)cc3)nc2C)ccc1OCC(=O)O
In short: as §1

[19] = compound: Cc1ccc(-n2nc(C(C)(C)C)cc2NC(=O)Nc2ccc(OCCN3CCOCC3)c3ccccc23)cc1 [doramapimod]
In short: as §1

[20] = compound: Cc1ccc(C(=O)N(CCCN)[C@@H](c2nc3cc(Cl)ccc3c(=O)n2Cc2ccccc2)C(C)C)cc1 [ispinesib]
In short: as §1

UniProt Q9Y5L0, sequence (Q9Y5L0 whole entry, looked up): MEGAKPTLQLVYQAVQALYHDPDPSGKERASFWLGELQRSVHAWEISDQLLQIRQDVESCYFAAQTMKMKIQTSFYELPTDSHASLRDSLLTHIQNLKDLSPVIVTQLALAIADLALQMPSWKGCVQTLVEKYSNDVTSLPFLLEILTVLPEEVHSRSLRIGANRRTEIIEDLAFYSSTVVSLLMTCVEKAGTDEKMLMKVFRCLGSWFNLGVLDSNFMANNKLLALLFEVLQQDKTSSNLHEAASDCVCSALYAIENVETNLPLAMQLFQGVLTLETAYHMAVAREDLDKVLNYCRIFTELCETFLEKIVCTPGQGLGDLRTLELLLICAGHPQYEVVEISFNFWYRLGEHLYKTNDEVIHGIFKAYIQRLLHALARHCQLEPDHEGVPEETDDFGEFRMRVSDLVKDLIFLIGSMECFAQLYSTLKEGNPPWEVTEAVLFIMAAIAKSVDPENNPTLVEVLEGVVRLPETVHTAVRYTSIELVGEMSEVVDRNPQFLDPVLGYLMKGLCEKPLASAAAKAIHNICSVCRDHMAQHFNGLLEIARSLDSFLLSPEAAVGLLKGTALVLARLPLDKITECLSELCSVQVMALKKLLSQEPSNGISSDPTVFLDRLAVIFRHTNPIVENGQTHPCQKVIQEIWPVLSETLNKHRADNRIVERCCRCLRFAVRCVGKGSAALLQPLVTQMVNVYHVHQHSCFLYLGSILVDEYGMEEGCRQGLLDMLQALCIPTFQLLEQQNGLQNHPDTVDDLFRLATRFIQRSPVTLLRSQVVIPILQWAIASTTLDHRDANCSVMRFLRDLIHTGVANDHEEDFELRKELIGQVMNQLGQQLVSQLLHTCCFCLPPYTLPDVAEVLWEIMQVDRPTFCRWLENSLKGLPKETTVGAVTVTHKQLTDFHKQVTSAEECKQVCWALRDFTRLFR
UniProt P49815, sequence (P49815 whole entry, looked up): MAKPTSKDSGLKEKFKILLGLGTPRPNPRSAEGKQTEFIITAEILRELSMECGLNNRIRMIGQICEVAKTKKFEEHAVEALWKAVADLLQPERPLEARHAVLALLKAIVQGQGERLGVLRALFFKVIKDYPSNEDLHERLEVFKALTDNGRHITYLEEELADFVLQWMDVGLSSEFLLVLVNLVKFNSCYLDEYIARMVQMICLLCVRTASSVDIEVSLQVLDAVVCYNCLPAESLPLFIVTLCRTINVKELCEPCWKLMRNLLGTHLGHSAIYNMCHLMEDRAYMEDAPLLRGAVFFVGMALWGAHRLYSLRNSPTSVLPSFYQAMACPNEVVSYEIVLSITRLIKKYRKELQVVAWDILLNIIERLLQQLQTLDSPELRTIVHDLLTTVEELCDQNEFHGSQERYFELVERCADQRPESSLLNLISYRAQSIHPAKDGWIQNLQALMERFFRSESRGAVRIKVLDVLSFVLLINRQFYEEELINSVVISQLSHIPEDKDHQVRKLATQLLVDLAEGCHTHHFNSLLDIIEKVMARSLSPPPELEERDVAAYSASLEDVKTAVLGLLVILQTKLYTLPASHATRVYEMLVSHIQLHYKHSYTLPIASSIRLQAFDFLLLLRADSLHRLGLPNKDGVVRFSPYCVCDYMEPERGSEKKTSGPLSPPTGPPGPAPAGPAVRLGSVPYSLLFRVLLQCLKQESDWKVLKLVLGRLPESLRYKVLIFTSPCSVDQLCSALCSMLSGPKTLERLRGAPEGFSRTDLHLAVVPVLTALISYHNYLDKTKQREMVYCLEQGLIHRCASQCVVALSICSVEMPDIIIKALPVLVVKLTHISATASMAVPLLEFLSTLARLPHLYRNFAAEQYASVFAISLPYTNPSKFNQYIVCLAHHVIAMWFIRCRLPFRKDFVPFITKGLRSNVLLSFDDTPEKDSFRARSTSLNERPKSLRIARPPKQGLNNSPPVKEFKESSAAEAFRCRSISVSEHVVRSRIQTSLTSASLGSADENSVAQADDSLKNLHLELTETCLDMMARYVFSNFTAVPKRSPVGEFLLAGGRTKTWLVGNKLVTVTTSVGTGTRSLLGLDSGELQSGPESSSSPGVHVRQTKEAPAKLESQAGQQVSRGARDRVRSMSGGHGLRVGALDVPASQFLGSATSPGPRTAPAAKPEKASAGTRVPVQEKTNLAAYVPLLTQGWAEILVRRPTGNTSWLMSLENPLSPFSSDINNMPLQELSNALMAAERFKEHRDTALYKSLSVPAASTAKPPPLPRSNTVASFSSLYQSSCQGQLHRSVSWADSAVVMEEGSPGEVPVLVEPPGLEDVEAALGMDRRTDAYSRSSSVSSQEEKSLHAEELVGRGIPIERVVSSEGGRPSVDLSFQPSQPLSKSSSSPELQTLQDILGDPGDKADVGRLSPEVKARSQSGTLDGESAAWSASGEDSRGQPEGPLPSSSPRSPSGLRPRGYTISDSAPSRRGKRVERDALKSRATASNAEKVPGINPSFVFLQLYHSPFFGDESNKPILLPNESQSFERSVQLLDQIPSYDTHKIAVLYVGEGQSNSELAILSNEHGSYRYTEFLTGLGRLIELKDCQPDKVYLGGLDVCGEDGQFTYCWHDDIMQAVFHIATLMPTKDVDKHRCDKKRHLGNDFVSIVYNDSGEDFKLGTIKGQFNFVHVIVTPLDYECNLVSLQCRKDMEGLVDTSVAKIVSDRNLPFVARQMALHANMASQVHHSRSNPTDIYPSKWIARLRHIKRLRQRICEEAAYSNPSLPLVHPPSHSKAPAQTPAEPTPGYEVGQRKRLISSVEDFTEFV
UniProt Q16881, sequence (Q16881 whole entry, looked up): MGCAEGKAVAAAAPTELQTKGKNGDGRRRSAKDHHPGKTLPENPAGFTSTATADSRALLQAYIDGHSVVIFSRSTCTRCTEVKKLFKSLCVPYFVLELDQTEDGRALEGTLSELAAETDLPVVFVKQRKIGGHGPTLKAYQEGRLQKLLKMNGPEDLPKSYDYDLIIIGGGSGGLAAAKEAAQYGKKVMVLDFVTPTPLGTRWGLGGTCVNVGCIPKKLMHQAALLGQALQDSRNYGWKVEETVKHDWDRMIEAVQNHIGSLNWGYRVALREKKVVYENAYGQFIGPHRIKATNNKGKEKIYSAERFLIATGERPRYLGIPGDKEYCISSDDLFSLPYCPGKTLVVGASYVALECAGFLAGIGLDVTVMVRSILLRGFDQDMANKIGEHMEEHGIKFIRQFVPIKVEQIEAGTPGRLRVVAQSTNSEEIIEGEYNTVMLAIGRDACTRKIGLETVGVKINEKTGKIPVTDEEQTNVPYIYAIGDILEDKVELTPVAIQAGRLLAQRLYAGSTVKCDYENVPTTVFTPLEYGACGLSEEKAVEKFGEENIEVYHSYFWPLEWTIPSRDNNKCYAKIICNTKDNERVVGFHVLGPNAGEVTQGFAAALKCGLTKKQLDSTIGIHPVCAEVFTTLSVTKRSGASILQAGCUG
UniProt O43156, sequence (O43156 whole entry, looked up): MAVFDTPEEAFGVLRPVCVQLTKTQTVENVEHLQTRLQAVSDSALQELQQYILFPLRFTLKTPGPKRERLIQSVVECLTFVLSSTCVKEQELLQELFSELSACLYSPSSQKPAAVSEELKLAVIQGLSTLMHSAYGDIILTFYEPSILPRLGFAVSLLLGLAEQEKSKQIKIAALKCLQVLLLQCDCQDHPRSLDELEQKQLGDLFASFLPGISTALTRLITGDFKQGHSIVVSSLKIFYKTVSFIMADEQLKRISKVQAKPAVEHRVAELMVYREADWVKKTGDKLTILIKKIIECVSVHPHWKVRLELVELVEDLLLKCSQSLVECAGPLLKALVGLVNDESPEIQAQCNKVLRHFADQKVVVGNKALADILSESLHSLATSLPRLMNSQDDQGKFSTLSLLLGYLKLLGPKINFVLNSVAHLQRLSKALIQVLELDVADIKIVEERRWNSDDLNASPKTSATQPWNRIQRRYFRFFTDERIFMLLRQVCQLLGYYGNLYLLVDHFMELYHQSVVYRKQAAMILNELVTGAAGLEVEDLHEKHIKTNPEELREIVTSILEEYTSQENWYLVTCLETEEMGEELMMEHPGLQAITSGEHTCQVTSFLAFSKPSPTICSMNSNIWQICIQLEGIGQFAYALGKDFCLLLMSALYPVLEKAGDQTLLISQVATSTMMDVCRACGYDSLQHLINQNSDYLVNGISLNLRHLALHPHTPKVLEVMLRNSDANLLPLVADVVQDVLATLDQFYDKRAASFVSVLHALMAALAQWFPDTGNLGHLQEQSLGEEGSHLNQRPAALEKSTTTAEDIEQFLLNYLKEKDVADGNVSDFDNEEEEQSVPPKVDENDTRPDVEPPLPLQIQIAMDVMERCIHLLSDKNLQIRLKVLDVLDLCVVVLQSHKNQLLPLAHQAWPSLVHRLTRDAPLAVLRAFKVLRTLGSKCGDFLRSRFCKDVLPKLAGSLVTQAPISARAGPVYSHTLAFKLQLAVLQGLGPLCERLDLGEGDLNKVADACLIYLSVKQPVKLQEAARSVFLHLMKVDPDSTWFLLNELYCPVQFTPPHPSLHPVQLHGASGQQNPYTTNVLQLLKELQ
UniProt Q9Y5Z9, sequence (Q9Y5Z9 whole entry, looked up): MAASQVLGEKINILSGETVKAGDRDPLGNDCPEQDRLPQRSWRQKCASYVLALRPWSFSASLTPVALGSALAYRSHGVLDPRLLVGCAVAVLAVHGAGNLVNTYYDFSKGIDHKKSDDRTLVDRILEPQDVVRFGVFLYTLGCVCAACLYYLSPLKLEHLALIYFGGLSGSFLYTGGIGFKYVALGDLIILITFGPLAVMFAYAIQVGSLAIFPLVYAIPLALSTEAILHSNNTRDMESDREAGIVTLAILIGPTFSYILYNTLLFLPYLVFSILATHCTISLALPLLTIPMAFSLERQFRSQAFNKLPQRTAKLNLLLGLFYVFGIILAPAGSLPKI
UniProt Q9NQ34, sequence (Q9NQ34 whole entry, looked up): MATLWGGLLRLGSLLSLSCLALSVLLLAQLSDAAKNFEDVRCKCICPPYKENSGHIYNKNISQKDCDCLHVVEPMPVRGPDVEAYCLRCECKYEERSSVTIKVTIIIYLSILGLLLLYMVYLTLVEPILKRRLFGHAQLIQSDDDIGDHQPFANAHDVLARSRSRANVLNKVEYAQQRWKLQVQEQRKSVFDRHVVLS

Target | log2 fold change [1] | log2 fold change [2] | log2 fold change [3] | log2 fold change [4] | log2 fold change [5] | log2 fold change [6] | log2 fold change [7] | log2 fold change [8] | log2 fold change [9] | log2 fold change [10] | log2 fold change [11] | log2 fold change [12] | log2 fold change [13] | log2 fold change [14] | log2 fold change [15] | log2 fold change [16] | log2 fold change [17] | log2 fold change [18] | log2 fold change [19] | log2 fold change [20]
TOP2A isoform 4 (UniProt P11388) | 0.052 | 0.486 | 0.079 | 0.24 | -0.144 | -0.029 | -0.042 | -0.4 | 0.13 | -0.071 | -0.071 | -0.157 | -0.337 | 0.559 | -0.185 | 0.158 | -0.025 | 0.015 | 0.362 | -0.376
TSC2 (UniProt P49815) | 0.361 | 0.198 | -0.181 | 0.017 | 0.195 | -0.039 | – | 0.139 | 0.135 | 0.076 | -0.09 | 0.065 | -0.139 | 0.218 | – | -0.091 | -0.172 | – | 0.09 | 0.012
TYW1 (UniProt Q9NV66) | -0.16 | -0.01 | 0.019 | -0.023 | 0 | 0.095 | 0.013 | -0.006 | 0 | -0.147 | 0.038 | 0.143 | 0.032 | 0.053 | 0.035 | -0.004 | 0.037 | 0.021 | 0.008 | 0.179
TRABD (UniProt Q9H4I3) | 0.001 | 0.051 | 0.11 | 0.167 | -0.109 | 0.198 | 0.149 | -0.006 | 0.081 | 0.15 | -0.041 | 0.174 | 0.097 | -0.062 | – | 0.059 | 0.009 | – | 0.025 | 0.597 (active)
WDR41 (UniProt Q9HAD4) | 0.025 | -0.154 | -0.007 | -0.031 | -0.072 | -0.254 | -0.002 | 0.014 | 0.049 | -0.056 | 0.01 | -0.093 | -0.064 | -0.064 | 0.013 | -0.035 | -0.002 | -0.02 | -0.042 | -0.172
UBIAD1 (UniProt Q9Y5Z9) | -0.063 | -0.038 | -0.246 | -0.039 | -0.054 | -0.008 | 0.077 | 0.013 | 0.082 | 0.103 | 0.107 | 0.024 | – | 0.001 | 0.021 | 0.069 | -0.019 | 0.004 | -0.1 | -0.117
TMEM128 (UniProt Q5BJH2) | -0.065 | 0.152 | -0.181 | 0.035 | – | 0.025 | 0.076 | – | -0.068 | – | 0.001 | 0.234 | -0.062 | 0.025 | -0.009 | – | 0.06 | 0.016 | -0.138 | 0.021
VKORC1 (UniProt Q9BQB6) | 0.079 | -0.077 | 0.022 | -0.089 | 0.016 | -0.019 | -0.05 | -0.144 | -0.06 | -0.021 | 0.012 | 0.494 (active) | – | -0.032 | 0.153 | -0.116 | -0.027 | 0.106 | 0.033 | -0.108
TXNRD1 (UniProt Q16881) | 0.018 | -0.101 | 0.006 | -0.144 | -0.012 | -0.023 | 0.026 | 0.052 | -0.055 | 0.062 | 0.075 | -0.043 | 0.079 | -0.053 | 0.047 | -0.045 | -0.036 | -0.007 | -0.028 | -0.009
TTI1 (UniProt O43156) | -0.031 | 0.081 | 0.091 | -0.097 | -0.112 | 0.02 | -0.057 | -0.019 | -0.008 | 0.049 | 0.075 | -0.143 | 0.003 | 0.059 | -0.03 | -0.119 | 0.041 | 0.033 | 0.059 | -0.204
UBA52 (UniProt P62987) | 0 | 0.519 | -0.171 | 0.308 | -0.131 | -0.203 | – | -0.275 | 0.141 | -0.177 | -0.065 | -0.02 | -0.909 (active) | 0.364 | – | 0.44 | 0.053 | – | 0.118 | -0.165
TRIM44 (UniProt Q96DX7) | -0.074 | 0.022 | 0.005 | -0.025 | 0.008 | -0.047 | -0.027 | -0.033 | 0.025 | 0.039 | 0.013 | 0.083 | – | -0.059 | 0.063 | 0.045 | 0.022 | 0.024 | -0.004 | 0.03
TRMT10C (UniProt Q7L0Y3) | -0.045 | -0.031 | 0.016 | -0.107 | -0.033 | 0.018 | 0.039 | 0.005 | -0.033 | 0.007 | 0.045 | 0.03 | 0.109 | -0.013 | 0.024 | -0.072 | 0 | 0.069 | -0.008 | 0.017
TNPO3 (UniProt Q9Y5L0) | 0.053 | -0.094 | 0.036 | -0.074 | -0.064 | -0.035 | -0.012 | -0.004 | -0.035 | 0.077 | -0.028 | -0.151 | 0.025 | -0.124 | -0.008 | -0.143 | 0.087 | 0.046 | -0.046 | 0.008
TOM1L2 (UniProt Q6ZVM7) | -0.04 | 0.029 | -0.036 | -0.002 | – | – | 0.028 | – | – | – | 0.03 | 0.101 | 0.118 | 0.087 | 0.099 | – | – | 0.035 | 0.02 | –
TMEM9B (UniProt Q9NQ34) | 0.001 | -0.039 | 0.014 | 0.036 | -0.032 | 0.011 | -0.047 | -0.068 | -0.118 | 0.07 | -0.035 | -0.011 | 0.105 | 0.061 | – | -0.116 | -0.03 | – | 0.023 | -0.211
UTP3 (UniProt Q9NQZ2) | -0.058 | 0.368 | 0.125 | 0.26 | -0.09 | -0.074 | – | -0.067 | 0.204 | -0.06 | 0.015 | 0.061 | -0.494 | 0.363 | -0.133 | 0.17 | 0.017 | -0.04 | 0.099 | -0.144

— the supplement of paper PMC10849652
